Results published in PubChem BioAssay.
The source made the active and inactive calls.

Columns and labels:
[1] = biological target: Albumin (Bos taurus) (UniProt P02769); experiment: compounds binding labelled BSA control protein – biochemical, small-molecule microarray, Alexa647 label, 635/667 nm fluorescence, artefact control for SMM control protein annotation, profiling panel (AID 1118); settings: BSA-A647 binding, fluorescence 635 nm, higher = more signal;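 further: score merges 667 nm emission intensity and signal-to-noise per printed compound spot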
Chain of Albumin (Bos taurus) (P02769 whole entry, looked up): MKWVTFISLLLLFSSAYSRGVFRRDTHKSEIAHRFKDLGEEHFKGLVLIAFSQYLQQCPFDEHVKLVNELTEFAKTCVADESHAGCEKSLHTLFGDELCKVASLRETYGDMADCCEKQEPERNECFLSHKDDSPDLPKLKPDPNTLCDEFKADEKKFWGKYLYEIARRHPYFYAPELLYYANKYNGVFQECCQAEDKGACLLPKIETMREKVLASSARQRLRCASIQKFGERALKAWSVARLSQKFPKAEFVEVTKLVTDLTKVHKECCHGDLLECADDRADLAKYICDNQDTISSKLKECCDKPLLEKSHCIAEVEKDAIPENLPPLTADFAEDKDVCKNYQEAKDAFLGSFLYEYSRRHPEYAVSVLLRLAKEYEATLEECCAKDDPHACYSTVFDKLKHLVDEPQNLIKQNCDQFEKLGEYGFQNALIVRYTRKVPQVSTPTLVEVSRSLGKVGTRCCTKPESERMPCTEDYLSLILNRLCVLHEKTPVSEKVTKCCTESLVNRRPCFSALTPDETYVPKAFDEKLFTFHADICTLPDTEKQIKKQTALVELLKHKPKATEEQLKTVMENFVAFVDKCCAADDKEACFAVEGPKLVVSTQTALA

[2] = probe aXIP binding to arrayed compounds – biochemical, NeuroSMM set, 635/667 nm fluorescence, primary screen (AID 1119); settings: small-molecule microarray, higher = more signal, called active from +8 up or from −8 down;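 further: probe is the protein aXip251-270 applied at 1 µg/mL to compound-printed slides; binding of probe to printed compounds measured as 667 nm fluorescence plus signal to noise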
[3] = probe aNOTCH3 binding on compound microarray – biochemical, small-molecule microarray, 635/667 nm fluorescence, primary screen (AID 1120); settings: higher = more signal;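 further: probe is a biotin-tagged antibody raised against NOTCH3 rather than NOTCH3 protein; score merges spot fluorescence near 667 nm with spot signal to noise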
[4] = probe aNOTCH2 binding on compound microarray – biochemical, small-molecule microarray, 635/667 nm fluorescence, primary screen (AID 1121); settings: higher = more signal;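 further: score merges feature fluorescence read at 667 nm with its signal to noise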
[5] = biological target: Carbonic anhydrase 2 (Homo sapiens) (UniProt P00918); experiment: compounds binding carbonic anhydrase 2 – biochemical, small-molecule microarray, Alexa647-labelled CAII, profiling panel (AID 1122); settings: CAII-A647 binding fluorescence, higher = more signal
[6] = COS7 lysate on small-molecule microarray, probe aHis, 635 nm (AID 1123); settings: COS7 cell lysate, fluorescence, higher = more signal;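 further: z-score combines 667nm fluorescence intensity with signal-to-noise per printed compound spot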
[7] = probe aLAP1 signal on lysate-treated microarray – cell lysate, small-molecule microarray, COS7 lysate, primary screen (AID 1124); settings: probe aLAP1, fluorescence, higher = more signal;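 further: lysate comes from COS7 cells expressing LAP1 and is applied at 0.3 µg/mL; score merges spot fluorescence near 667 nm with signal-to-noise over triplicate slides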
[8] = system: Sam68 (KHDRBS1); experiment: compounds binding KHDRBS1 protein – biochemical, small-molecule microarray, 635 nm fluorescence, primary screen (AID 1125); settings: higher = more signal;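 further: score merges 667 nm channel intensity with signal to noise over triplicate slides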
[9] = system: Chordin-like protein 2 (CHRDL2); experiment: compounds binding chordin-like 2 – biochemical, small-molecule microarray, 635 nm fluorescence, primary screen (AID 1126); settings: fluorescence 635 nm, higher = more signal;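 further: printed compound slides probed with Chrdl2 protein at 4 µg/mL for 1 h at 4 C; score merges 667 nm emission intensity with signal to noise over three replicate slides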
[10] = biological target: Concanavalin-A (Canavalia ensiformis) (UniProt P02866); experiment: compounds binding concanavalin A lectin – biochemical, small-molecule microarray, Alexa647 label, 635 nm, artefact control for SMM control protein annotation, primary screen (AID 1127); settings: ConA-A647 binding fluorescence, higher = more signal;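 further: z combines 667 nm emission intensity with signal-to-noise across three replicate slides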
Chain of Concanavalin-A (Canavalia ensiformis) (P02866 whole entry, looked up): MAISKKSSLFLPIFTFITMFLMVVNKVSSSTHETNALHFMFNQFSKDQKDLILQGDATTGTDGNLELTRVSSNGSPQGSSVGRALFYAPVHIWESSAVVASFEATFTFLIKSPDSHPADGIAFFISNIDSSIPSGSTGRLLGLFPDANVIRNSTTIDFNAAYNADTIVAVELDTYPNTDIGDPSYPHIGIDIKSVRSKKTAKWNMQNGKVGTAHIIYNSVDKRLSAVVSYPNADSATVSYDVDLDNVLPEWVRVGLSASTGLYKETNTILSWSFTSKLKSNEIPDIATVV

SMILES	composite z-score [1]	composite Z-score [2]	composite z-score [3]	composite z-score [4]	composite z-score [5]	composite z-score [6]	composite z-score [7]	composite z-score [8]	composite z-score [9]	composite z-score [10]
C=CCN1C(=O)[C@]2(O[C@H](CCO)[C@@H]([Si](C)(C)c3ccc(OC)cc3)[C@@H]2C)c2cc(N3C(=O)c4cccc5cccc3c45)ccc21	0.634	-0.106 (inactive)	-0.0377	-0.0956	0.542	0.808	0.0553	0.838	0.0493	0.795
C=CCOC(=O)[C@H]1[C@@H]2C(=O)O[C@@H](c3ccccc3)[C@@H](c3ccccc3)N2[C@@H](c2ccc(OCCOC(=O)[C@H]3C[C@H]4C(=O)N[C@@H](CC(C)C)C(=O)N4[C@H]3c3ccc(O)cc3)cc2)[C@]12C(=O)Nc1ccc(I)cc12	-0.262	0.672 (inactive)	0.17	-0.117	0.597	1.77	0.818	1.28	1.37	1.16
CN(C)CCCNC(=O)[C@@]1(c2ccc([N+](=O)[O-])cc2)CC(=O)N(C2CCCCC2)[C@@H]1c1ccc(CO)cc1I	-0.13	-0.75 (inactive)	-0.128	-0.124	0.397	1.7	0.742	1.34	0.096	1.15
CC(C)C[C@@H]1NC(=O)[C@H]2C[C@@H](C(=O)NCCCCCCN)[C@@H](c3ccc(O)cc3)N2C1=O	0.0662	0.0781 (inactive)	-0.0023	0.171	0.728	2.16	0.627	0.633	1.22	1.18
COC(=O)[C@@]1(Cc2ccc(F)cc2)[C@H]2c3cc(C(=O)N4CCCC4)n(Cc4ccc(C)o4)c3C[C@H]2CN1C(=O)c1ccccc1	0.469	0.157 (inactive)	0.28	0.354	0.546	1.95	0.137	-0.459	-0.549	0.851
OC([C@@H]1CC(c2ccccc2)=NO1)[C@H]1CC(c2ccccc2)=NO1 (stereo not given in full)	0.558	-0.227 (inactive)	-0.0465	-0.0859	-0.11	-0.262	-0.105	-0.285	0.191	-0.363
CCOC(=O)[C@H]1C/C=C/C[C@H](C(=O)OCC)C(=O)O[C@H]2[C@@H](OC)O[C@H](CO)[C@@H](OC(=O)Nc3ccc(C#N)cc3)[C@@H]2OC1=O	0.842	0.941 (inactive)	-0.307	-0.159	0.607	0.823	0.603	0.171	-0.619	-0.175
C=CCNC(=O)[C@@H]1[C@H]2C(=O)O[C@H](c3ccccc3)[C@H](c3ccccc3)N2[C@H](c2ccc(OCCO)cc2)[C@@]12C(=O)Nc1ccc(C#CCCO)cc12	0.495	0.858 (inactive)	0.999	0.403	0.659	2.62	0.906	1.29	1.15	1.15
COCCOC(=O)N1C(=O)[C@@]2(c3cc(C#Cc4ccc(OC)cc4)ccc31)[C@H](c1ccccc1OCCO)N1[C@H](c3ccccc3)[C@H](c3ccccc3)OC(=O)[C@H]1[C@@H]2C(=O)N1CCN(c2ncccn2)CC1	0.322	0.179 (inactive)	-0.0288	-0.131	0.336	0.572	0.141	0.866	0.0135	0.923
C#CCN(CC=C(C)C)[C@H](CO)c1ccccc1	-0.258	0.289 (inactive)	0.0081	-0.0819	-0.0144	-0.41	-0.277	0.584	-0.184	-0.711
CCCCN1CC=CC23O[C@@H]4C=CCOC(=O)[C@@H]4[C@H]2C(=O)N(CCCCCO)[C@@H]3C1=O (stereo not given in full)	0.914	0.102 (inactive)	-0.199	-0.0422	0.858	1.8	1.3	-0.445	-0.769	-1.08
CC1CC/C=C\[C@H]2OC34C=CCN(c5ccc(Cl)cc5)C(=O)[C@H]3N(CCO)C(=O)[C@]4(C)C2C(=O)O1 (stereo not given in full)	-0.0427	-0.0662 (inactive)	-0.152	-0.149	0.902	-0.507	0.627	0.409	-0.961	-0.206
CC(C)c1ccc(NN2C(C(O)c3cc(C(F)(F)F)cc(C(F)(F)F)c3)C=CC3C(=O)N(c4ccccc4)C(=O)C32)cc1 (stereo not given)	0.588	-0.117 (inactive)	0.0203	0.0506	0.489	2.43	0.152	0.924	-0.219	0.568
CCOC(=O)[C@H]1CC=C2CC1C(=O)N1CCC[C@@H]1[C@@H]2O[Si](C)(C)C(C)(C)C (stereo not given in full)	-0.0458	0.131 (inactive)	-0.213	-0.161	-0.386	0.168	-0.407	-0.0813	-0.287	-2.28
C=C(CCCC)/C(=C/C[C@@H](OC(C)=O)c1ccccc1OCCO)c1cnc2ccccc2c1	0.263	0.523 (inactive)	0.033	-0.0209	0.684	0.206	0.719	0.97	0.333	0.535
C=CCN(Cc1ccccc1)C(=O)C(c1cccs1)N(CCOCCO)C(=O)/C=C\C(=O)O (stereo not given)	-0.462	0.131 (inactive)	-0.553	-0.165	0.39	-0.25	-0.658	-0.754	-3.82	-1.33
COc1ccc(CCN2C(=O)[C@@]3(Cc4ccccc42)c2ccccc2C(=O)N(Cc2ccccc2C(F)(F)F)[C@H]3c2ccc(CO)cc2)cc1	-0.951	0.319 (inactive)	-0.0718	-0.193	0.107	0.387	0.184	0.242	0.736	1.13
COC(=O)[C@@]1(Cc2ccccc2)[C@H]2c3cc(C(=O)N4CCCC4)n(CC4CC4)c3C[C@H]2CN1C(=O)c1ccccc1	0.946	1.02 (inactive)	1.13	0.389	0.641	2.89	0.114	1.3	-0.311	0.818
O=C1OCCC/C=C\[C@H]2OC34C=CCN(Cc5ccccc5)C(=O)[C@H]3N(CCCCCCO)C(=O)[C@@H]4C12 (stereo not given in full)	-0.449	0.986 (inactive)	-0.262	-0.141	0.893	-0.19	0.468	0.139	-1.24	-1.3
COc1ccc(C(=O)Nc2ccc(CN3C(=O)[C@@]4(O[C@@H](CCn5cc([C@H](O)c6ccccc6)nn5)[C@H]([Si](C)(C)c5ccc(OC)cc5)[C@H]4C)c4ccccc43)cc2)cc1	0.0961	0.611 (inactive)	-0.0377	-0.124	0.563	1.39	0.0085	0.876	-0.238	0.399
O=C1O[C@@H](c2ccccc2)[C@@H](c2ccccc2)N2[C@@H](c3ccc(OCCO)cc3)[C@]3(C(=O)Nc4ccccc43)[C@@H](C(=O)NC[C@H](O)c3ccccc3)[C@H]12	0.393	0.312 (inactive)	0.0519	-0.0649	0.549	1.67	0.759	0.989	0.895	0.999
COC(=O)C(CC#Cc1ccc2c(c1)[C@]1(C(=O)N2)[C@H](c2ccc(O)cc2)N2[C@H](c3ccccc3)[C@H](c3ccccc3)OC(=O)[C@H]2[C@@H]1C(=O)Nc1nc2ccccc2s1)C(=O)OC	0.847	-0.516 (inactive)	0.138	-0.0454	0.556	2.21	0.445	1.31	0.806	1.12
CCOC1=C2C(CN(S(=O)(=O)c3ccc(C)cc3)C2c2ccc(C)cc2)C2C(=O)N(c3ccccc3)C(=O)C2C1 (stereo not given)	0.453	0.0045 (inactive)	0.24	-0.0665	0.676	1.58	0.377	0.814	0.479	0.654
[N-]=[N+]=Nc1ccccc1C[C@]1(C(=O)NCC(O)CO)N=C(c2ccc(OCCCO)cc2)O[C@H]1c1ccccc1N=[N+]=[N-] (stereo not given in full)	0.376	0.045 (inactive)	0.0151	0.0809	0.391	1.69	-0.352	0.431	-0.424	-0.899
C=CCC(OC(C)=O)[C@@H]1[C@@H](N(Cc2ccc(-c3ccccc3)cc2)C(=O)Cc2ccc(F)cc2)c2cc(OCCCO)ccc2N1C(=O)c1ccc(-c2ccccc2)cc1 (stereo not given in full)	0.127	-0.405 (inactive)	0.0905	-0.141	-0.249	-0.338	0.0362	0.0072	0.528	-0.136
CN1C(=O)C2C=CC(C(O)Cc3ccccc3)N(Nc3ccccc3)C2C1=O (stereo not given)	0.554	-0.193 (inactive)	-0.0311	-0.0196	0.589	3.06	-0.333	-0.0158	-0.513	0.672
[N-]=[N+]=Nc1ccccc1[C@H]1OC(c2ccc(OCCCO)cc2)=N[C@@]1(Cc1ccccc1)C(=O)O	0.59	-0.001 (inactive)	0.196	-0.146	0.344	1.64	0.0378	1.31	-0.392	0.619
CC(C)c1ccc(NN2C(C(O)C(c3ccccc3)c3ccccc3)C=CC3C(=O)N(c4ccccc4)C(=O)C32)cc1 (stereo not given)	0.933	-0.136 (inactive)	0.424	0.101	0.797	2.74	0.902	1.32	-0.348	1.14
COCCOC(=O)N1C(=O)[C@@]2(c3ccccc31)[C@H](c1ccc(O)cc1)N1[C@H](c3ccccc3)[C@H](c3ccccc3)OC(=O)[C@H]1[C@@H]2C(=O)NC[C@H](O)c1ccccc1	0.827	0.442 (inactive)	0.0888	-0.0513	0.756	1.79	0.506	1.07	-1.04	0.291
